# Compound activity (PubChem)
# Compounds with a hit are over-represented: about 4.1% of the library has one in this group of screens.
# Gli-Sufu antag – Gli-Sufu pathway antagonists, primary screen, luciferase luminescence, Sufu-KO-LIGHT cells, uHTS; Sufu-KO-LIGHT fibroblasts, Gli luciferase reporter luminescence; hit rate 0.74% among 340,000; inhibition, % at 5 µM;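 active = inhibition above about 55%, limit read from the data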;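 note: 0% = DMSO-treated cells and 100% = wells with medium but no cells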
# Mdm2 MdmX PPI – inhibitors of human Mdm2-MdmX association, primary screen, cell-based, luminescence, split luciferase, SaOS-2, uHTS | Protein Mdm4 (Homo sapiens) + E3 ubiquitin-protein ligase Mdm2 (Homo sapiens), … | hit rate 3% among 330,000 | SaOS-2 split-luciferase Mdm2/MdmX complementation | inhibition, % at 8 µM;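 active = inhibition of at least 50% at 8 µM in the primary screen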
# Target sequence (O15151 whole entry, looked up): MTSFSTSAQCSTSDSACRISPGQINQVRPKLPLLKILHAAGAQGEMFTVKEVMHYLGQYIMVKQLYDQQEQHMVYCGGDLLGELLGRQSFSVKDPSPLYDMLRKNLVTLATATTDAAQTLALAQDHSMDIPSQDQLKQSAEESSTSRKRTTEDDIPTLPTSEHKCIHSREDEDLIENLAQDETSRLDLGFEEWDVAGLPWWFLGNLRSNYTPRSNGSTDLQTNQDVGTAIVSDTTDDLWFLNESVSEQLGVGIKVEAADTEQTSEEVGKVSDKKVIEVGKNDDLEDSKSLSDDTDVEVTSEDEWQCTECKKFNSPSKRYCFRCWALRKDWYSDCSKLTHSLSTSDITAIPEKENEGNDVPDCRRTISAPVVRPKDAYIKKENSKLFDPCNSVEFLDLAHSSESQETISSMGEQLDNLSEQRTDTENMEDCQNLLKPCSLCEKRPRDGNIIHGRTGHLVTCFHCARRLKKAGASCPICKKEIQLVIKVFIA
# Target sequence (Q00987 whole entry, looked up): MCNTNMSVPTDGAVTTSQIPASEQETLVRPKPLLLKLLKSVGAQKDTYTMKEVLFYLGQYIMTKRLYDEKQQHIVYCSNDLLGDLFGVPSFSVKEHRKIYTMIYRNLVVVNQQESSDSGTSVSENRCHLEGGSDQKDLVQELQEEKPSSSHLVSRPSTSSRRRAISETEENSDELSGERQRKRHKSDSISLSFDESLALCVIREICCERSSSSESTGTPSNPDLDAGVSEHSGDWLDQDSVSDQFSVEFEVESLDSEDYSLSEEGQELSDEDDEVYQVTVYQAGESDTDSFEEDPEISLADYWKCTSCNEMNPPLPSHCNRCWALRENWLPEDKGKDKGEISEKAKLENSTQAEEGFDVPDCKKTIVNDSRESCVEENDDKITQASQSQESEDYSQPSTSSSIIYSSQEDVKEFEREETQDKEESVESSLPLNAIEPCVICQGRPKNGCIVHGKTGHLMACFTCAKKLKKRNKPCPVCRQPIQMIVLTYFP
# KLF5 inh – KLF5 expression inhibitors, primary screen, DLD-1 cells, luminescence | hit rate 0.23% among 290,000 | inhibition, % at 5 µM | AID 1700, 2009 | DLD-1 KLF5 promoter-luciferase reporter;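 active = inhibition above a per-plate limit of that plate's mean compound inhibition plus 3 SD, cut at about 60% in these data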;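 note: 0% = DMSO wells and 100% = LY294002 at 200 µM; higher means less KLF5 promoter-driven luciferase light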
# Jurkat NFkB inh – inhibitors of induced NF-kB luciferase reporter, primary screen, TCR NF-kB activation inhibitor project, cell-based, luminescence, uHTS | Jurkat, PMA/ionomycin-induced NF-kB luciferase reporter | inhibition, % at 4 µM | hit rate 0.53% among 330,000 | AID 435003, 2010; in the data active = inhibition above about 50%
# aSyn UTR inh – MLPCN primary screen, SNCA 5' untranslated region; alpha-synuclein 5'UTR reporter, inhibitor activity; inhibition, % (tested at 7.5 µM); hit rate 0.82% among 300,000; in the data active = inhibition above about 60%;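 note: H4 neuroglioblastoma cells stably carrying SNCA 5'UTR luciferase fusion; 0% = DMSO wells and 100% = positive control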
# 697 NFkB inh – inhibitors of PMA/ionomycin-induced NF-kB reporter, 697 cells, primary screen, B-cell NF-kB inhibitor project, cell-based, luminescence, uHTS; inhibition, % at 4 µM; hit rate 0.33% among 330,000; 697 B-cell NF-kB luciferase reporter, 16 h; AID 435022, 2010; in the data active = inhibition above about 35%
# Mdm2 MdmX conf – Mdm2-MdmX complex disruptors, retested hits, confirmation, luminescence, single concentration. Mdm2-MdmX binding, luminescent assay. inhibition, % at 8 µM. hit rate 55% among 10,000. shares compounds with Mdm2 MdmX PPI; in the data active = inhibition above about 40%
# FLuc counter – full-length luciferase signal inhibition, confirmation, counter-screen for Mdm2/MdmX interaction inhibitor project, cell-based, single concentration, SaOS-2. shares compounds with Mdm2 MdmX PPI. SaOS-2 full-length luciferase counterscreen, luminescence. inhibition, % at 8 µM. hit rate 77% among 6,200. AID 504607, 2011;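 active = mean inhibition at 8 µM reaching about 37%, which flags the compound as non-specific, limit read from the data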;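 note: p53-null SaOS-2 cells with luciferase driven by a doxycycline-inducible promoter; compound on cells about two nights before reading with doxycycline added after day one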
# * hit, by the source's call; nt = not tested or not shown.
SMILES,Gli-Sufu antag,Mdm2 MdmX PPI,KLF5 inh,Jurkat NFkB inh,aSyn UTR inh,697 NFkB inh,Mdm2 MdmX conf,others
Cc1ccc2nc(-c3ccncc3)cc(-c3ccccc3)c2c1,-3.0,11.0,4.9,15.2,15.7,8.9,nt,
CCCCC(CC)CN=C(N)NC(N)=NCCCCCCN=C(N)NC(N)=NCC(CC)CCCC (stereo not given),67.2*,99.0*,nt,39.5,nt,5.8,86.1*,FLuc counter=15.4
COc1ccc(Br)cc1S(=O)(=O)N1CCCc2ccccc21,-1.8,7.2,-41.5,4.5,6.7,15.5,nt,
COc1cc(O)c(CCC(=O)c2ccc(OC)c(OC)c2)c(OC)c1,2.1,20.2,-45.2,-12.2,10.3,-29.7,nt,
CC(C)NC(=S)N=Nc1c(O)[nH]c2ccc(C(C)C)cc12,5.2,54.9*,7.2,17.8,43.4,3.3,35.5,FLuc counter=51.4*
CCCc1c(C(=O)OCC)[nH]c2c1C(=O)CCC2,-1.2,-3.5,-37.4,-9.2,27.2,-16.8,nt,
COc1ccc(/C(C)=N\NC(=O)c2ccc3c(c2)OCO3)cc1OC,nt,-13.9,-46.7,-7.6,-13.0,9.8,nt,
Cc1ccc(C(NC(=O)C2CCCCC2)c2c(O)ccc3ccccc23)cc1 (stereo not given),-16.4,80.3*,-18.7,-6.6,30.7,10.1,60.9*,FLuc counter=49.2*
CC(C)CNC(=O)CCc1nc(-c2ccccc2)no1,5.1,5.8,-19.3,-4.9,nt,15.0,nt,
COc1cc(NC(=O)c2ccccc2)c(OC)cc1NC(=O)CN1C(=O)NC2(CCCCC2C)C1=O (stereo not given),-15.8,-11.4,nt,-0.7,nt,6.1,nt,
COc1ccc(O)c(/C=N/NC(=O)c2cccc(N3CCCC3=O)c2)c1,7.4,55.1*,54.8,14.0,22.6,-14.2,57.1*,FLuc counter=55.6*
C=CCOc1cccc(C(=O)/C=C2/C(=O)Nc3ccccc32)c1,-0.3,85.6*,-15.0,24.2,11.5,33.7,25.1,
Oc1ccc(CN2CCC(Cc3ccccc3)CC2)c2cccnc12,67.0*,72.8*,14.6,40.2,105.0*,-153.8,68.7*,FLuc counter=69.4*
COc1cc(OC)cc(C(=O)Nc2nc(-c3ccccc3)c(-c3ccccc3)o2)c1,-4.3,56.0*,13.2,-5.9,44.2,19.0,35.6,
O=C(CSc1nc2ccccc2c(=O)n1-c1ccccc1)N1CCCc2ccccc21,4.0,6.0,7.1,-3.0,37.9,0.1,nt,
NC(=O)CC(NC(=O)Cc1ccc(Br)cc1)c1ccc(N2CCC(Cc3ccccc3)CC2)c([N+](=O)[O-])c1 (stereo not given),3.4,71.1*,nt,18.8,39.6,6.1,54.6*,FLuc counter=48.2*
Cc1cccn2c(=O)c(/C=C(\C#N)C(=O)NCc3ccccc3)c(N3CCC(C(N)=O)CC3)nc12,3.8,63.7*,11.0,0.2,-7.2,5.0,0.9,
CN(C)CCCN=Cc1c(O)n(Cc2ccc3c(c2)OCO3)c(=O)c2ccccc12,nt,24.8,-3.7,-11.9,-24.6,-6.3,nt,
CCOc1cc(N2CCOCC2)c(OCC)cc1NC(=O)c1nn(CC)c(=O)c2ccccc12,40.7,85.5*,nt,15.7,nt,14.8,48.9*,FLuc counter=86.9*
Cc1cc(/C=C2\SC(=S)N(C)C2=O)c(C)n1-c1ccc(O)cc1,-26.8,84.5*,-109.8,-6.1,50.5,-51.1,80.8*,FLuc counter=50.3*
CNC(=O)CC1C(=O)N(c2ccc(F)cc2)C(=S)N1NC(=O)c1ccc(Cl)cc1 (stereo not given),17.9,-28.5,10.2,-9.1,-20.4,-9.7,nt,
